Holding throughout (settings): mRNA level, 48 h; actives raise or lower the signal
Read-out in one test: BCL2L11 (gene 10018)
In words: LTEA_HepaRG_BCL2L11: Life Technologies and Expression Analysis (LTEA) Assay for Bcl-2 (BCL2L11) gene using HepaRG (AID 2283473). In a few lines: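 Human hepatic HepaRG cultures are treated 48 h with test chemicals (maximum 100 uM, 0.5% DMSO vehicle). Expression of BCL2L11 is measured by qRT-PCR against ACTB, GAPDH and POLR2A, with activity in either direction scored relative to vehicle.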

Read-out in test [1]: Apolipoprotein A-V (APOA5) gene, APOA5 (gene 116519)
Description: LTEA_HepaRG_APOA5: Life Technologies and Expression Analysis (LTEA) Assay for Apolipoprotein A-V (APOA5) gene using HepaRG (AID 2283474). In a few lines: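 Concentration-response of APOA5 expression in HepaRG: eight half-log doses to 100 uM, 48 h, qRT-PCR normalized to ACTB/GAPDH/POLR2A, bidirectional fitting with 0.5% DMSO as baseline.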

Read-out in test [2]: Apoptosis regulator Bcl-2 (Homo sapiens) (UniProt P10415)
Description: LTEA_HepaRG_BCL2: Life Technologies and Expression Analysis (LTEA) Assay for Bcl-2 gene using HepaRG (AID 2283475). In a few lines:
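Differentiated HepaRG cells in serum-free induction medium were exposed for 48 h to eight half-log concentrations up to 100 uM in 0.5% DMSO, in duplicate. BCL2 mRNA was quantified by TaqMan qRT-PCR normalised to ACTB, GAPDH and POLR2A, with bidirectional fitting versus DMSO.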

Read-out in the next test: Caspase-3 (Homo sapiens) (UniProt P42574)
Description: LTEA_HepaRG_CASP3: Life Technologies and Expression Analysis (LTEA) Assay for cysteine-aspartic acid protease (CASP3) using HepaRG (AID 2283477). In a few lines:
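Transcript-level assay: CASP3 mRNA in human HepaRG after 48 h treatment, eight half-log concentrations from 100 uM in 0.5% DMSO, quantified by qRT-PCR.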

Read-out in test [3]: Cytochrome P450 (CYP24A1), CYP24A1 (gene 1591)
Description: LTEA_HepaRG_CYP24A1: Life Technologies and Expression Analysis (LTEA) Assay for Cytochrome P450 (CYP24A1) using HepaRG (AID 2283478). In a few lines:
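Gene expression of CYP24A1 by TaqMan qRT-PCR in HepaRG after 48 h treatment, highest concentration 100 uM; activity fitted in both directions relative to DMSO vehicle.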

Read-out in test [4]: Cytochrome P450 (CYP1A2), CYP1A2 (gene 1544)
Description: LTEA_HepaRG_CYP1A2: Life Technologies and Expression Analysis (LTEA) Assay for Cytochrome P450 (CYP1A2) using HepaRG (AID 2283479). In a few lines: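 In duplicate wells, HepaRG cultures maintained in 0.5% DMSO were treated 48 h across an 8-point, half-log series topping at 100 uM; phenobarbital (1 mM) served as induction control. Expression was read by qRT-PCR.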

Read-out in test [5]: cysteine-aspartic acid protease (CASP8), CASP8 (gene 841)
In words: LTEA_HepaRG_CASP8: Life Technologies and Expression Analysis (LTEA) Assay for cysteine-aspartic acid protease (CASP8) using HepaRG (AID 2283480). In a few lines:
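HepaRG, 48 h exposure, duplicate wells; 8 conc, half-log from 100 uM, 0.5% DMSO. Serum-free induction medium. CASP8 mRNA by TaqMan qRT-PCR, norm. ACTB/GAPDH/POLR2A; gain/loss fitted vs DMSO.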

Read-out in test [6]: Cytochrome P450 (CYP2B6), CYP2B6 (gene 1555)
In words: LTEA_HepaRG_CYP2B6: Life Technologies and Expression Analysis (LTEA) Assay for Cytochrome P450 (CYP2B6) using HepaRG (AID 2283481). In a few lines: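 Human HepaRG, 48 h dosing, 0.5% DMSO vehicle, top dose 100 uM. CYP2B6 transcript by qRT-PCR, housekeeping-normalized, bidirectional curve fit.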

Read-out in test [7]: Cytochrome P450 2C19 (Homo sapiens) (UniProt P33261)
In words: LTEA_HepaRG_CYP2C19: Life Technologies and Expression Analysis (LTEA) Assay for CYP2C19 using HepaRG (AID 2283482). In a few lines:
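Endpoint: CYP2C19 mRNA change, bidirectional fit vs 0.5% DMSO. Cells: HepaRG, 48 h exposure, eight-point series topping at 100 uM. Quantitation: qRT-PCR normalized to ACTB, GAPDH, POLR2A.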

Read-out in another test: CYP2C8 (gene 1558)
In words: LTEA_HepaRG_CYP2C8: Life Technologies and Expression Analysis (LTEA) Assay for CYP2C8 using HepaRG (AID 2283483). In a few lines: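 CYP2C8 mRNA induction or loss, by qRT-PCR normalized to ACTB/GAPDH/POLR2A, is read in HepaRG cells after 48 h treatment. Concentrations run from 100 uM down in half-log dilutions, with 0.5% DMSO as vehicle and baseline.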

Read-out in another test: CYP2C9 (gene 1559)
In words: LTEA_HepaRG_CYP2C9: Life Technologies and Expression Analysis (LTEA) Assay for CYP2C9 using HepaRG (AID 2283484). In a few lines: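 Cells plated 48 h, switched to serum-free induction medium, then treated in duplicate for 48 h at eight concentrations (max 100 uM, 0.5% DMSO). RNA then analysed by qRT-PCR for CYP2C9; curves fitted in both directions relative to DMSO.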

Read-out in the next test: CYP2E1 (gene 1571)
Description: LTEA_HepaRG_CYP2E1: Life Technologies and Expression Analysis (LTEA) Assay for CYP2E1 using HepaRG (AID 2283485). In a few lines: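 HepaRG cells in serum-free induction medium exposed 48 h to test chemicals, 8 half-log concentrations up to 100 uM in 0.5% DMSO, duplicate. CYP2E1 mRNA by qRT-PCR, normalized to ACTB, GAPDH, POLR2A; bidirectional fit versus DMSO.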

Read-out in another test: CYP4A11 (gene 1579)
In words: LTEA_HepaRG_CYP4A11: Life Technologies and Expression Analysis (LTEA) Assay for CYP4A11 using HepaRG (AID 2283486). In a few lines:
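Human hepatic HepaRG cultures receive duplicate 48 h exposures across a concentration-response series topping at 100 uM. Expression changes in CYP4A11 are measured by qRT-PCR relative to DMSO controls.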

Read-out in test [8]: DNA damage-inducible transcript 3 (DDIT3), DDIT3 (gene 1649)
Description: LTEA_HepaRG_DDIT3: Life Technologies and Expression Analysis (LTEA) Assay for DNA damage-inducible transcript 3 (DDIT3) using HepaRG (AID 2283488). In a few lines: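 Differentiated human HepaRG cells in serum-free induction medium were exposed in duplicate for 48 h to 8 concentrations (top 100 uM, half-log steps, 0.5% DMSO). DDIT3 mRNA measured by TaqMan qRT-PCR, normalized to ACTB/GAPDH/POLR2A; bidirectional fit versus DMSO.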

Read-out in test [9]: Pro-epidermal growth factor (Homo sapiens) (UniProt P01133)
In words: LTEA_HepaRG_EGF: Life Technologies and Expression Analysis (LTEA) Assay for Epidermal growth factor (EGF) using HepaRG (AID 2283489). In a few lines:
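Concentration-response mRNA assay: HepaRG cells dosed 48 h (max 100 uM, 0.5% DMSO), EGF measured by qRT-PCR and normalized to ACTB/GAPDH/POLR2A.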

Read-out in test [10]: Early growth response protein 1 (EGR1) transcription factor, EGR1 (gene 1958)
In words: LTEA_HepaRG_EGR1: Life Technologies and Expression Analysis (LTEA) Assay for Early growth response protein 1 (EGR1) transcription factor using HepaRG (AID 2283490). In a few lines: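 Read-out is EGR1 mRNA level by qRT-PCR, normalized to three housekeeping genes and analysed for gain or loss of signal against 0.5% DMSO. Source cells: human HepaRG, treated 48 h at up to 100 uM in half-log dilutions.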

Read-out in test [11]: Ezrin (EZR), EZR (gene 7430)
In words: LTEA_HepaRG_EZR: Life Technologies and Expression Analysis (LTEA) Assay for Ezrin (EZR) using HepaRG (AID 2283491). In a few lines: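 Gain or loss of EZR mRNA is scored relative to 0.5% DMSO in human HepaRG cultures treated 48 h with test chemicals in duplicate, eight half-log concentrations from 100 uM.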

Read-out in test [12]: Cytochrome P450 3A7 (Homo sapiens) (UniProt P24462)
In words: LTEA_HepaRG_CYP3A7: Life Technologies and Expression Analysis (LTEA) Assay for CYP3A7 using HepaRG (AID 2283492). In a few lines: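 qRT-PCR of CYP3A7 in HepaRG lysates after 48 h treatment; concentration-response (8 points, max 100 uM) analysed bidirectionally relative to 0.5% DMSO controls.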

Read-out in test [13]: Bcl-2 (BID) gene, BID (gene 637)
In words: LTEA_HepaRG_BID: Life Technologies and Expression Analysis (LTEA) Assay for Bcl-2 (BID) gene using HepaRG (AID 2283476). In a few lines:
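Differentiated HepaRG cells in serum-free induction medium were exposed in duplicate for 48 h to eight half-log concentrations up to 100 uM in 0.5% DMSO. BID mRNA was quantified by qRT-PCR, normalized to ACTB, GAPDH and POLR2A.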

Read-out in test [14]: Cytochrome P450 3A4 (Homo sapiens) (UniProt P08684)
In words: LTEA_HepaRG_CYP3A4: Life Technologies and Expression Analysis (LTEA) Assay for CYP3A4 using HepaRG (AID 2283487). In a few lines:
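In a human hepatic line (HepaRG), duplicate wells were treated 48 h with up to 100 uM chemical in half-log dilutions. Endpoint: CYP3A4 mRNA induction or loss relative to 0.5% DMSO vehicle, by qRT-PCR.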

The structures appear in SMILES notation. Active and inactive are the calls of the source. Rule for the calls: active = hit-call score of the fitted dose curve at least 0.9, where 1 is the maximum; inactive = score below 0.9.

Chain of Cytochrome P450 3A7 (Homo sapiens) (P24462 whole entry, looked up): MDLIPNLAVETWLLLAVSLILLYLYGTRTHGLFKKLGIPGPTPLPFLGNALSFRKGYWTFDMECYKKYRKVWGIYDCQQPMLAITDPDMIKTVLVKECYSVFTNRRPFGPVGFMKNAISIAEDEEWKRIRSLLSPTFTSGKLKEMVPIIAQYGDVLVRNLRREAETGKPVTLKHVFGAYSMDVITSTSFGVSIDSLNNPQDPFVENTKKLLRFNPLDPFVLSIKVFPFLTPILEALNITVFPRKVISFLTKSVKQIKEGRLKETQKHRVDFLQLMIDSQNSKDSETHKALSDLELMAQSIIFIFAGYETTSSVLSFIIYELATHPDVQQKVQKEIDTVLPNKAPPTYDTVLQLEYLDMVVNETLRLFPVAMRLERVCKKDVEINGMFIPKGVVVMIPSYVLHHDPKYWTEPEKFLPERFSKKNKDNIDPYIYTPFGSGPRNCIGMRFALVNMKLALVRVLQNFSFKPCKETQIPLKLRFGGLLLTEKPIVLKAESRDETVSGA
Chain of Cytochrome P450 2C19 (Homo sapiens) (P33261 whole entry, looked up): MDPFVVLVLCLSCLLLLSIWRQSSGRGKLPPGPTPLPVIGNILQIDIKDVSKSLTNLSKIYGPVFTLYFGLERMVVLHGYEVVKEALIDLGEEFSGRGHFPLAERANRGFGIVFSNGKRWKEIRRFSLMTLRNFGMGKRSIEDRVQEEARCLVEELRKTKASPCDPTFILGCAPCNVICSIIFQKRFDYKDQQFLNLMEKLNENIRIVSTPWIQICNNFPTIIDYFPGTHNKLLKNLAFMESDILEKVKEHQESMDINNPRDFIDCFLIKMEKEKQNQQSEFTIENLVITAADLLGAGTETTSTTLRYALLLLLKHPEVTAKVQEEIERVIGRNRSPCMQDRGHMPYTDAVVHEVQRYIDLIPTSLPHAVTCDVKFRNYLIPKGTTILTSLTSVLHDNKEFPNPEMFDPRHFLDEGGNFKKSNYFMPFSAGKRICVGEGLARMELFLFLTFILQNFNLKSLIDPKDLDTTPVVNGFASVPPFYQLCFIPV
Chain of Apoptosis regulator Bcl-2 (Homo sapiens) (P10415 whole entry, looked up): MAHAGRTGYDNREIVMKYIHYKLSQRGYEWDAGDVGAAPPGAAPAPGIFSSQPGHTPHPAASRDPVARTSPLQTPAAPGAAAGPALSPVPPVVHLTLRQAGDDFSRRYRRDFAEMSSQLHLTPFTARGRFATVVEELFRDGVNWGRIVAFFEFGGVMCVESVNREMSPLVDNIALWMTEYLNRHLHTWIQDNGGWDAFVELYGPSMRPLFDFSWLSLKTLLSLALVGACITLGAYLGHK
Chain of Caspase-3 (Homo sapiens) (P42574 whole entry, looked up): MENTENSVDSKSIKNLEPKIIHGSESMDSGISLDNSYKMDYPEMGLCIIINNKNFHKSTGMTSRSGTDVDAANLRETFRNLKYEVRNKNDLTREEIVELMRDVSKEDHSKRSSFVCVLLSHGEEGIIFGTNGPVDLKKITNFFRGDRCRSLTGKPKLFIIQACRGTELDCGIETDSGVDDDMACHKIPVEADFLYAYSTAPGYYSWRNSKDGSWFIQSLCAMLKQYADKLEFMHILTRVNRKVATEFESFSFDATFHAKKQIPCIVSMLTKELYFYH
Chain of Cytochrome P450 3A4 (Homo sapiens) (P08684 whole entry, looked up): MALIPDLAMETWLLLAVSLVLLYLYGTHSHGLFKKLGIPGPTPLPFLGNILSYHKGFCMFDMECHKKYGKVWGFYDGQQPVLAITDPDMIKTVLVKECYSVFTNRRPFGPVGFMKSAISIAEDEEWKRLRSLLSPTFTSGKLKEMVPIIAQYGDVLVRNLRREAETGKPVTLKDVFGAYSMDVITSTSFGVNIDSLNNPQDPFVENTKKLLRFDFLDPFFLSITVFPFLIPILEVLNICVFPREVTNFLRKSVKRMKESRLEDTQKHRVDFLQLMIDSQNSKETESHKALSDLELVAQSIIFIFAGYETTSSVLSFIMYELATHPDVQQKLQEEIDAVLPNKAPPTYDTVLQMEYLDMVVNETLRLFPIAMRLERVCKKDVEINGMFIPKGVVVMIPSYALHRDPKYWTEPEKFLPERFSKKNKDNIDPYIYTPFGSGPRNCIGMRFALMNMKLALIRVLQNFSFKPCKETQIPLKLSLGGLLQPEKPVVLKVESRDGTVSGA

Usually AC50 stands for the concentration giving half of the maximal activity seen. With `Cc1cc(N=Nc2ccccc2C)ccc1N`, the half-maximal activity concentration (AC50) in the test with BCL2L11 (gene 10018) was 3.13 µM (active); in test [1], 2.97 µM (active); in test [2], 78 µM (active); in test [4] it was 31.4 µM (active); in test [6], 5.08 µM (active); in [7], 4.72 µM (active). In addition, the AC50 is 5.98 µM (active) in the test with CYP2C8 (gene 1558); 4.8 µM (active) in the test with CYP2C9 (gene 1559); 12.8 µM (active) with CYP2E1 (gene 1571); 4.52 µM (active) with CYP4A11 (gene 1579); 6.38 µM (active) in test [12]. Also, the molecule was classed as inactive (in the test with Caspase-3 (Homo sapiens); in [3]; in test [5]; in [8]; in test [9]; in [10]). Besides, the outcome in test [11] was inactive.

As to `O=C(O)C1C2CCC(O2)C1C(=O)O` (centres undefined), the outcome (with BCL2L11 (gene 10018); in test [2]; in test [13]; with Caspase-3 (Homo sapiens); in test [3]; in test [10]) was inactive. Moreover, the AC50 was 67.8 µM (active) in [1]; 50 µM (active) in test [4]; 77.7 µM (active) in test [6]; 82 µM (active) in test [7]; 86.7 µM (active) in the test with CYP2C9 (gene 1559); 45.4 µM (active) in the test with CYP2E1 (gene 1571). In addition, the AC50 with CYP4A11 (gene 1579) was 50 µM (active); in [14] it was 79.7 µM (active); in [8], 50 µM (active); in test [9] it was 13.9 µM (active); in test [11] it was 9.92 µM (active); in [12] it was 61.1 µM (active).

Take `Brc1ccc(Oc2ccccc2)cc1`: the outcome (with BCL2L11 (gene 10018); in test [1]; in test [2]; in test [13]; with Caspase-3 (Homo sapiens); in test [3]) was inactive. The molecule was classed as inactive (in [4]; in test [5]; in [7]; in the test with CYP2C9 (gene 1559); with CYP2E1 (gene 1571); with CYP4A11 (gene 1579)). Besides, the call in test [8], in test [9], in [10], in test [11] and in test [12] was inactive. The concentration at half-maximal activity (AC50) in test [6] is 78.1 µM (active).

Source of the values: PubChem BioAssay (EPA / NIEHS).
